Records with an inconclusive call do not appear. Where a call stands in place of a potency, no number is given. Calls of active or inactive are those of the source. Calls follow the shape of the dose curve; as a rule, active = well fitted cell-killing curve with a large enough effect in the repeat runs; inconclusive = weak or mixed curves, or effect the other way; inactive = no such curve, though single readings can be large or run the other way.
Test: qHTS assay to identify small molecule antagonists of the retinoid-related orphan receptor gamma (ROR-gamma) signaling pathway - cell viability counter screen (AID 1159520); also: nearly all actives have a fitted effect of over 50% in size
Conditions: Tet-on RORgamma CHO cells viability, ATP luminescence, 16 h; series mostly up to 92.4 µM
From the text: U.S. Tox21 Program National Center for Advancing Translational Sciences [NCATS] NIH Chemical Genomics Center [NCGC] U.S. Environmental Protection Agency [EPA] National Institutes of Environmental Health Sciences [NIEHS] National Toxicology Program [NTP] U.S. Food and Drug Administration [FDA] Tox21 Assay Overview: Nuclear steroid hormone receptors are involved in many biological processes including inflammatory responses, cell proliferation, and apoptosis. Environmental factors or compounds disrupting these nuclear receptor pathways and gene expression may promote susceptibility to immunotoxicants and autoimmune diseases. One important group of these expression factors are the retinoid-related orphan receptors. To assess compounds that may interfere with the retinoid-related orphan receptor gamma (ROR-gamma) transcription factor, a cell-based luciferase assay was used. The CHO cell-based assay utilizes a TET-inducible ROR expression factor and ROR response element-LUC reporter gene. Reporter gene activity was induced using Doxycycline Hyclate and measured after 16 hr incubation. Tet-on ROR gamma CHO cells were used to screen against the Tox21 10K compound library for cytotoxicity by measuring the viability of the cells based on the quantitation of the ATP.
Tox21 Assay Protocol Summary: Tet-on ROR gamma CHO cells were dispensed at 1,000 cells in 4 uL of culture medium per well into white wall/solid bottom 1536-well plates using a Multidrop Combi (Thermo Scientific, Waltham, MA) dispenser. Following incubation at 37 C and 5% CO2 for 4 hr, 23 nL of compounds dissolved in DMSO, positive controls or DMSO only were transferred by a Pintool station (Kalypsys, San Diego, CA) and after 2 hr incubation at 37 C, one ul of 1 uM (final concentration) of Doxycycline Hyclate was added to all the wells by using a Flying Reagent Dispenser (FRD) (Aurora Discovery, San Diego, CA). After 16 hr incubation at 37 C and 5% CO2, 5 uL of CellTiter-Glo reagent (Promega Corporation, Madison, WI) was added to each assay plate using FRD. After 30 min incubation at room temperature, luminescence was quantified on a ViewLux plate reader (Perkin Elmer, Waltham, MA).

SMILES | Potency
Cc1cccc(O)c1 | inactive
CC(C)(N)CO | inactive
O=P(OC(CCl)CCl)(OC(CCl)CCl)OC(CCl)CCl | inactive
CCCCCCCCCCCCS | inactive
CC(=O)Nc1cccc(O)c1 | inactive
O=S(=O)(O)c1ccc2ccccc2c1 | inactive
C=CCOC(=O)c1ccccc1C(=O)OCC=C | inactive
CC(C)CC(=O)CC(C)C | inactive
O=S1(=O)CC=CC1 | inactive
C=C(C)C(=O)O[C@H]1C[C@@H]2CC[C@@]1(C)C2(C)C | inactive
O=C(O)[C@H](O)[C@@H](O)[C@H](O)[C@H](O)CO | inactive
CCCCOC(=O)COc1ccc(Cl)cc1Cl | inactive
O=c1[nH]nnc2ccccc12 | inactive
CCCCC(CC)COC(=O)CCCCC(=O)OCC(CC)CCCC (stereo not given) | inactive
COc1ccc2cc([C@H](C)C(=O)O)ccc2c1 | inactive
Cc1cc(C)c(C)cc1C | inactive
C#C[C@]1(O)CC[C@H]2[C@@H]3CCC4=CC(=O)CC[C@@H]4[C@H]3CC[C@@]21C | inactive
C=CCNC(N)=S | inactive
CSCCC=O | inactive
CCCCC(CC)CO (stereo not given) | inactive

SMILES | Potency
CCCCCCOCCO | inactive
Fc1ccc(Br)cc1 | inactive
CCCCCCCC(=O)OC | inactive
c1c[nH]cn1 | inactive
CC(=O)OCC(=O)[C@@]12N=C(C)O[C@@H]1C[C@H]1[C@@H]3CCC4=CC(=O)C=C[C@]4(C)[C@H]3[C@@H](O)C[C@@]12C | inactive
Nc1cc([N+](=O)[O-])ccc1O | inactive
CC(c1cc2ccccc2s1)N(O)C(N)=O (stereo not given) | inactive
O=C(O)CCCCCCCCCCC(=O)O | inactive
CCCCCCCCCCCCCCO | inactive
CC(=O)CC(=O)Nc1ccccc1C | inactive
COCCCOc1ccnc(CS(=O)c2nc3ccccc3[nH]2)c1C (stereo not given) | inactive
CCN(CC)c1ccc(C(=O)c2ccccc2C(=O)O)c(O)c1 | inactive
O=C(O)c1ccc2c(c1)C(=O)OC2=O | inactive
Cc1ccc2oc(=O)ccc2c1 | inactive
C=C(C)C(=O)Nc1ccc(Cl)c(Cl)c1 | inactive
O=c1[nH]c(=O)n([C@H]2C[C@H](O)[C@@H](CO)O2)cc1Br | inactive
CCCCN(CCCC)CCCC | inactive
FC(F)(F)c1ccc(Cl)c(Cl)c1 | inactive
CCCCCC1=CCCC1=O | inactive
Cc1occc(=O)c1O | inactive

From PubChem BioAssay (Tox21)
